Where “and” joins values, the source holds several entries; their conditions need not be identical. Equal entries are not always repeated. Results filed as inconclusive are left out. More than one record can exist for a structure, and the calls need not agree. Unmarked numbers belong to inactive results. Calls of active or inactive are those of the source. Calls follow the shape of the dose curve; as a rule, active = well fitted inhibition curve with a large enough effect; inconclusive = small, poorly fitted or top-dose-only effect; inactive = flat fitted curve, though single readings scatter.
System: HEK293
Experiment: Cytotoxic Profiling of Annotated Libraries Using Quantitative High-Throughput Screening (AID 1296008); also: nearly all actives have a fitted effect of over 60% in size
Conditions: Five cell lines viability, CellTiter-Glo ATP luminescence, 48-72 h; max response: hits give low values
How it was run: (§1)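 Cytotoxicity was measured as CellTiter-Glo ATP luminescence, read after 10 min at room temperature. Compound treatment of the cells lasted 48 or 72 hr at 37 degrees Celsius in a qHTS format.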
% is scaled to controls: 0 for no effect and ±100 for the full control effect; potency is read from the fitted curve at half-maximal effect.

Structure (SMILES)	Potency	max response [%]
Cc1c(C(=O)c2cccc3ccccc23)c2cccc3c2n1[C@H](CN1CCOCC1)CO3	18.7 µM (active)	
Nc1ccc(Sc2ccc(N)cc2)cc1		-4.95
O=C(O)COc1nc(Cl)c(Cl)cc1Cl		-3.5
CO/C=C(/C(=O)OC)c1ccccc1Oc1cc(Oc2ccccc2C#N)ncn1	8.63 µM (active)	
CS(=O)(=O)c1ccc(C(=O)C2C(=O)CCCC2=O)c([N+](=O)[O-])c1		-9.25
Cc1c(N)nc([C@H](CC(N)=O)NC[C@@H](N)C(N)=O)nc1C(=O)N[C@H](C(=O)N[C@@H](C)[C@H](O)[C@@H](C)C(=O)N[C@@H](C(=O)NCCc1nc(-c2nc(C(=O)NCCC[S+](C)C)cs2)cs1)[C@@H](C)O)C(O[C@H]1O[C@H](CO)[C@H](O)[C@@H](O)[C@@H]1O[C@H]1O[C@H](CO)[C@@H](O)[C@H](OC(N)=O)[C@H]1O)c1cnc[nH]1 (some centres not stated)	0.526 µM (active)	
CC(O)=C(C#N)C(=O)Nc1cc(Br)ccc1Br		-1.81
CC(C)(O)C=CC(=O)[C@](C)(O)[C@H]1[C@H](O)C[C@]2(C)[C@@H]3CC=C4[C@@H](C=C(O)C(=O)C4(C)C)[C@]3(C)C(=O)C[C@@]12C	1.87 µM (active)	
C/C=C(/C)C(=O)O[C@H]1C(C)=C2[C@H]([C@@H]1OC(=O)CCCCCCC)[C@@](C)(OC(C)=O)C[C@H](OC(=O)CCC)[C@@]1(O)[C@H]2OC(=O)[C@@]1(C)O	0.0291 µM (active)	
CC(=O)[O][Hg][c]1ccccc1	0.376 µM (active)	
CC[C@H]1C=CC=CC[C@@H](C)[C@H](O)[C@@](C)(O)C(=O)[C@@H](C)[C@H](O)[C@@H](C)C(=O)[C@@H](C)[C@H](O)[C@@H](C)C=CC(=O)O[C@@H]2[C@@H](C)[C@H](CC1)O[C@]1(CC[C@H](C)[C@H](C[C@@H](C)O)O1)[C@H]2C	0.332 µM (active)	
COCCOCCO		-2.65
COc1ccc2c(c[n+](C)c3c4cc5c(cc4ccc23)OCO5)c1OC	2.96 µM (active)	
Cc1c(C(=O)Nc2cccc(C(F)(F)F)c2)cc(-c2ccccc2)n1CCCN1CCOCC1	14.8 µM (active) and 14.6 µM (active)	
CC(C)(C)NC[C@H](O)c1ccc(O)cc1Cl		-9.08

System: HaCat
Experiment: as above
Conditions: Five cell lines viability, CellTiter-Glo ATP luminescence, 48-72 h; max response: hits give low values
How it was run: as §1

Structure (SMILES)	max response	outcome	Potency
CC(=O)Nc1ccc(OC[C@](C)(O)C(=O)Nc2ccc([N+](=O)[O-])c(C(F)(F)F)c2)cc1	-8.66% and -10.1%		
CCCCCCCCCC(CC)c1ccc(S(=O)(=O)O)cc1 (configuration not stated)		inactive	
CC(O)CN1CCN(CC(=O)[O-])CCN(CC(=O)[O-])CCN(CC(=O)[O-])CC1.[Gd+3] (configuration not stated)	-14.5%		
CN1CCN(c2ccc([N+](=O)[O-])c3no[n+]([O-])c23)CC1	4.94% and 1.91%		
CCOP(=O)(NC(C)C)Oc1ccc(SC)c(C)c1 (configuration not stated)		inactive	
COC1=C[C@@H]2[C@@H]3Cc4ccc(OC)c(O)c4[C@]2(CCN3C)CC1=O	-2.22%	inactive	
O=C1C=CC[C@@H]2[C@H]3CCCN4CCC[C@@H](CN12)[C@@H]34	-19.8% and -9.45%		
O=C(NCC1CCOCC1)c1cnc(Nc2ccc(Cl)cc2Cl)nc1C(F)(F)F	-8.57% and -14.9%		
C=C1C[C@H]2[C@H]3CCC(=O)[C@@]3(C)CC[C@@H]2[C@@]2(C)C=CC(=O)C=C12		inactive	
C[C@@H]1[C@H](O)[C@@H](C)C=CC=CCCC=CC=CC=CC=C[C@H](O[C@H]2O[C@@H](C)[C@H](O)[C@@H](N)[C@@H]2O)CC2O[C@](O)(C[C@@H](O)[C@H](O)CC[C@@H](O)C[C@@H](O)C[C@@H](O)CC(=O)O[C@H]1C)C[C@H](O)[C@H]2C(=O)O		inactive	
COc1ccc(CC2NCCc3cc(OC)c(OC)cc32)cc1OC (configuration not stated)		inactive	
C[C@H]1CCCC=CC2C[C@H](O)C[C@@H]2[C@H](O)C=CC(=O)O1 (some centres not stated)	-111%		
OCCCBr	-13%		
CCN(CC)C(=O)c1ccc(C2=CC3(CCNCC3)Oc3cccc(O)c32)cc1	-0.307%	inactive	
Cc1ccccc1-n1c(Cn2cnc3c(N)ncnc32)nc2cccc(C)c2c1=O	-10.3%		590 nM (active)
COc1ccc2c(c1)CN(C)CC2c1ccc(Cl)c(Cl)c1 (configuration not stated)		inactive	
c1cc2c(cc1[C@H]1OC[C@H]3[C@H]1CO[C@H]3c1ccc3c(c1)OCO3)OCO2		inactive	
O=[N+]([O-])c1ccc([As](=O)(O)O)cc1		inactive	
CC(N[C@H]1C[C@H]1c1ccccc1)c1ccc2c(c1)OCCO2 (some centres not stated)		inactive	
CC(=O)OCC1=C(C(=O)O)N2C(=O)[C@@H](N)[C@@H]2SC1	-5.82%		
Cc1nc(-c2ccc(-c3ccc(C(=O)N4CCc5cc6c(cc54)C4(CCN(C)CC4)CO6)cc3)c(C)c2)no1		inactive	
CC(C)(C)C(O)C(Oc1ccc(Cl)cc1)n1cncn1 (configuration not stated)	0.929%		
O=C1CCC[C@@H]2[C@H]3CCCN4CCC[C@@H](CN12)[C@@H]34	3.98%		
O=C1C(I)=CC(=C(c2cc(I)c(O)c(I)c2)c2ccccc2C(=O)O)C=C1I		inactive	

— PubChem BioAssay (NCATS)
